# From the supplement of paper PMC8728848
# The full list was thinned out, with the strongest signals kept by preference.
# B1: PRKCE (Homo sapiens), Q02156 (protein)
# chain: MVVFNGLLKIKICEAVSLKPTAWSLRHAVGPRPQTFLLDPYIALNVDDSRIGQTATKQKTNSPAWHDEFVTDVCNGRKIELAVFHDAPIGYDDFVANCTIQFEELLQNGSRHFEDWIDLEPEGRVYVIIDLSGSSGEAPKDNEERVFRERMRPRKRQGAVRRRVHQVNGHKFMATYLRQPTYCSHCRDFIWGVIGKQGYQCQVCTCVVHKRCHELIITKCAGLKKQETPDQVGSQRFSVNMPHKFGIHNYKVPTFCDHCGSLLWGLLRQGLQCKVCKMNVHRRCETNVAPNCGVDARGIAKVLADLGVTPDKITNSGQRRKKLIAGAESPQPASGSSPSEEDRSKSAPTSPCDQEIKELENNIRKALSFDNRGEEHRAASSPDGQLMSPGENGEVRQGQAKRLGLDEFNFIKVLGKGSFGKVMLAELKGKDEVYAVKVLKKDVILQDDDVDCTMTEKRILALARKHPYLTQLYCCFQTKDRLFFVMEYVNGGDLMFQIQRSRKFDEPRSRFYAAEVTSALMFLHQHGVIYRDLKLDNILLDAEGHCKLADFGMCKEGILNGVTTTTFCGTPDYIAPEILQELEYGPSVDWWALGVLMYEMMAGQPPFEADNEDDLFESILHDDVLYPVWLSKEAVSILKAFMTKNPHKRLGCVASQNGEDAIKQHPFFKEIDWVLLEQKKIKPPFKPRIKTKRDVNNFDQDFTREEPVLTLVDEAIVKQINQEEFKGFSYFGEDLMP
# How the values were obtained:
# Test in all cases: glycan array binding signal (z-score within array); higher = stronger binding
# Conditions in all cases: glycan notation: IUPAC condensed, linker removed
# [1] = target: Fuc(a1-2)Gal(b1-3)GalNAc(b1-4)[Neu5Ac(a2-3)]Gal(b1-4)Glc
# Outline: (§1)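 Arrays were curated from the Consortium for Functional Glycomics database, 3228 in total, and kept only where the protein sequence was available. Binding is expressed as a within-array Z-score. This score was averaged across arrays of the same protein sequence at different concentrations or buffers and across linkers, and negative values can be read as non-binding.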
# [2] = target: Fuc(a1-2)Gal(b1-3)[Fuc(a1-4)]GlcNAc
# Outline: as §1
# [3] = target: Fuc(a1-2)Gal(b1-3)[Fuc(a1-4)]GlcNAc(b1-2)Man(a1-3)[Fuc(a1-2)Gal(b1-3)[Fuc(a1-4)]GlcNAc(b1-2)Man(a1-6)]Man(b1-4)GlcNAc(b1-4)GlcNAc
# Outline: as §1
# Fuc(a1-2)Gal(b1-4)Glc6S = target: Fuc(a1-2)Gal(b1-4)Glc6S
# Outline: as §1
# [4] = target: Fuc(a1-2)Gal(b1-4)GlcNAc(b1-3)Gal(b1-4)GlcNAc(b1-3)Gal(b1-4)GlcNAc
# Outline: as §1
# [5] = target: Fuc(a1-2)Gal(b1-4)[Fuc(a1-3)]GlcNAc(b1-3)[Neu5Ac(a2-6)Gal(b1-4)GlcNAc(b1-6)]Gal(b1-4)Glc
# Outline: as §1
# [6] = target: Fuc(a1-2)Gal6S(b1-4)Glc6S
# Outline: as §1
# [7] = target: Fuc(a1-2)[Gal(a1-3)]Gal(b1-3)GlcNAc
# Outline: as §1
# [8] = target: Fuc(a1-2)[Gal(a1-3)]Gal(b1-3)GlcNAc(b1-3)GalNAc
# Outline: as §1
# [9] = target: Fuc(a1-2)[Gal(a1-3)]Gal(b1-4)GlcNAc(b1-2)Man(a1-3)[Fuc(a1-2)[Gal(a1-3)]Gal(b1-4)GlcNAc(b1-2)Man(a1-6)]Man(b1-4)GlcNAc(b1-4)GlcNAc
# Outline: as §1
# [10] = target: Fuc(a1-2)[Gal(a1-3)]Gal(b1-4)GlcNAc(b1-6)GalNAc
# Outline: as §1
# [11] = target: Fuc(a1-2)[GalNAc(a1-3)]Gal(b1-3)GlcNAc
# Outline: as §1
# [12] = target: Fuc(a1-3)[Gal(b1-4)]GlcNAc(b1-4)Gal(b1-4)[Fuc(a1-3)]GlcNAc(b1-4)Gal(b1-4)[Fuc(a1-3)]GlcNAc
# Outline: as §1
# Gal(a1-2)Gal = target: Gal(a1-2)Gal
# Outline: as §1
# Gal(b1-3)GalNAc = target: Gal(b1-3)GalNAc
# Outline: as §1
# Gal(b1-3)GlcNAc = target: Gal(b1-3)GlcNAc
# Outline: as §1
# [13] = target: Gal(b1-3)GlcNAc(b1-3)Gal(b1-4)GlcNAc(b1-6)[Gal(b1-3)GlcNAc(b1-3)]Gal(b1-4)Glc
# Outline: as §1
# [14] = target: Gal(b1-3)GlcNAc(b1-3)Gal(b1-4)[Fuc(a1-3)]GlcNAc(b1-6)[Gal(b1-3)GlcNAc(b1-3)]Gal(b1-4)Glc
# Outline: as §1
# [15] = target: Gal(b1-4)GalNAc(b1-3)[Fuc(a1-2)]Gal(b1-4)GlcNAc
# Outline: as §1
# [16] = target: Gal(b1-4)GlcNAc(b1-2)Man(a1-3)[Gal(b1-4)GlcNAc(b1-2)][GlcNAc(b1-4)]Man(b1-4)GlcNAc(b1-4)GlcNAc
# Outline: as §1
# [17] = target: Gal(b1-4)GlcNAc(b1-2)Man(a1-3)[GlcNAc(b1-2)Man(a1-6)]Man(b1-4)GlcNAc(b1-4)GlcNAc
# Outline: as §1
# [18] = target: Gal(b1-4)GlcNAc(b1-2)Man(a1-6)Man(b1-4)GlcNAc(b1-4)GlcNAc
# Outline: as §1
# [19] = target: Gal(b1-4)GlcNAc(b1-2)Man(a1-6)[GlcNAc(b1-2)Man(a1-3)]Man(b1-4)GlcNAc(b1-4)GlcNAc
# Outline: as §1
# [20] = target: Gal(b1-4)GlcNAc(b1-3)Gal(b1-4)GlcNAc
# Outline: as §1
# [21] = target: Gal(b1-4)GlcNAc(b1-3)Gal(b1-4)GlcNAc(b1-3)Gal(b1-4)GlcNAc
# Outline: as §1
# [22] = target: Gal(b1-4)GlcNAc(b1-3)Gal(b1-4)[Fuc(a1-3)GlcNAc(b1-6)]Gal(b1-4)Glc
# Outline: as §1
# Gal3S(b1-4)GlcNAc6S = target: Gal3S(b1-4)GlcNAc6S
# Outline: as §1
# Gal3S4S(b1-4)GlcNAc = target: Gal3S4S(b1-4)GlcNAc
# Outline: as §1
# Gal6S(b1-4)GlcNAc6S = target: Gal6S(b1-4)GlcNAc6S
# Outline: as §1
# [23] = target: GalNAc(b1-3)Gal(a1-4)Gal(b1-4)GlcNAc(b1-3)Gal(b1-4)Glc
# Outline: as §1
# GalNAc4S6S(b1-4)GlcNAc = target: GalNAc4S6S(b1-4)GlcNAc
# Outline: as §1
# GlcA(b1-3)GlcNAc = target: GlcA(b1-3)GlcNAc
# Outline: as §1
# [24] = target: GlcNAc(b1-3)[GlcNAc(b1-4)][GlcNAc(b1-6)]GlcNAc
# Outline: as §1
# Kdn(a2-3)Gal(b1-3)GalNAc = target: Kdn(a2-3)Gal(b1-3)GalNAc
# Outline: as §1
# Kdn(a2-3)Gal(b1-3)GlcNAc = target: Kdn(a2-3)Gal(b1-3)GlcNAc
# Outline: as §1
# [25] = target: Neu5Ac(a2-3)Gal(b1-3)GalNAc6S
# Outline: as §1
# [26] = target: Neu5Ac(a2-3)Gal(b1-4)GlcNAc(b1-2)Man(a1-3)[Neu5Ac(a2-3)Gal(b1-4)GlcNAc(b1-2)Man(a1-6)]Man(b1-4)GlcNAc(b1-4)[Fuc(a1-6)]GlcNAc
# Outline: as §1
# [27] = target: Neu5Ac(a2-3)Gal(b1-4)GlcNAc(b1-3)Gal(b1-4)[Fuc(a1-3)]GlcNAc
# Outline: as §1
# [28] = target: Neu5Ac(a2-6)Gal(b1-4)GlcNAc(b1-2)Man(a1-3)[Gal(b1-4)GlcNAc(b1-2)Man(a1-6)]Man(b1-4)GlcNAc(b1-4)GlcNAc
# Outline: as §1
# [29] = target: Neu5Ac(a2-6)Gal(b1-4)GlcNAc(b1-2)Man(a1-3)[GlcNAc(b1-2)Man(a1-6)]Man(b1-4)GlcNAc(b1-4)GlcNAc
# Outline: as §1
# [30] = target: Neu5Ac(a2-6)GlcNAc(b1-4)GlcNAc
# Outline: as §1
# [31] = target: Neu5Ac(b2-6)Gal(b1-4)GlcNAc
# Outline: as §1
# Neu5Gc(a2-6)GalNAc = target: Neu5Gc(a2-6)GalNAc
# Outline: as §1
binder,measurement,setting,value
B1,glycan array binding signal (z-score),[1],-0.414
same,glycan array binding signal (z-score),[2],-0.08
same,glycan array binding signal (z-score),[3],3.82
same,glycan array binding signal (z-score),Fuc(a1-2)Gal(b1-4)Glc6S,0.01
same,glycan array binding signal (z-score),[4],-0.376
same,glycan array binding signal (z-score),[5],-0.275
same,glycan array binding signal (z-score),[6],3.89
same,glycan array binding signal (z-score),[7],-0.168
same,glycan array binding signal (z-score),[8],0.498
same,glycan array binding signal (z-score),[9],-0.355
same,glycan array binding signal (z-score),[10],4.32
same,glycan array binding signal (z-score),[11],-0.107
same,glycan array binding signal (z-score),[12],-0.315
same,glycan array binding signal (z-score),Gal(a1-2)Gal,0.035
same,glycan array binding signal (z-score),Gal(b1-3)GalNAc,-0.389
same,glycan array binding signal (z-score),Gal(b1-3)GlcNAc,-0.364
same,glycan array binding signal (z-score),[13],-0.234
same,glycan array binding signal (z-score),[14],-0.277
same,glycan array binding signal (z-score),[15],0.061
same,glycan array binding signal (z-score),[16],-0.146
same,glycan array binding signal (z-score),[17],2.61
same,glycan array binding signal (z-score),[18],-0.31
same,glycan array binding signal (z-score),[19],1.3
same,glycan array binding signal (z-score),[20],-0.365
same,glycan array binding signal (z-score),[21],0.155
same,glycan array binding signal (z-score),[22],-0.176
same,glycan array binding signal (z-score),Gal3S(b1-4)GlcNAc6S,6.34
same,glycan array binding signal (z-score),Gal3S4S(b1-4)GlcNAc,8.77
same,glycan array binding signal (z-score),Gal6S(b1-4)GlcNAc6S,3.2
same,glycan array binding signal (z-score),[23],-0.217
same,glycan array binding signal (z-score),GalNAc4S6S(b1-4)GlcNAc,-0.211
same,glycan array binding signal (z-score),GlcA(b1-3)GlcNAc,-0.247
same,glycan array binding signal (z-score),[24],4.39
same,glycan array binding signal (z-score),Kdn(a2-3)Gal(b1-3)GalNAc,-0.132
same,glycan array binding signal (z-score),Kdn(a2-3)Gal(b1-3)GlcNAc,-0.38
same,glycan array binding signal (z-score),[25],-0.364
same,glycan array binding signal (z-score),[26],-0.386
same,glycan array binding signal (z-score),[27],-0.192
same,glycan array binding signal (z-score),[28],0.571
same,glycan array binding signal (z-score),[29],3.58
same,glycan array binding signal (z-score),[30],-0.318
same,glycan array binding signal (z-score),[31],-0.121
same,glycan array binding signal (z-score),Neu5Gc(a2-6)GalNAc,-0.342
